The panel holds about 83,000 compounds, 20% with a hit somewhere; the sample as a whole holds those more often.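 Cells were grown in 96-well plates and exposed to the test compound at a single concentration for 48 hours; results are reported as percent growth, with values below 10 considered active.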 Active and inactive are the calls of the source.
The compounds below were run on NCI-H23 lung (assay: NCI-60 one-dose screen, 48 h (100 = growth as untreated, 0 = no growth, -100 = all killed)). Conditions: 10 µM unless noted.
In the case of `COc1ccc(/C=C/C(=O)/C=C(/C=C/c2ccc(OC)c(OC)c2)OB(F)F)cc1OC`, the growth is reported as 52.3% (inactive).
In the case of `COc1cc(/C=C/C(=O)/C=C/c2cc3ccc(Cl)cc3[nH]c2=O)ccc1O`, the growth is reported as 61.2% (inactive).
For `CCCCn1c(=O)c(/C=C/C(=O)/C=C/c2cc3ccccc3n(CCCC)c2=O)cc2ccccc21`, the growth was -7.39% (active).
`COc1ccc(-c2nc(C#N)c(NCC(c3ccco3)N3CCCC3)o2)cc1` (stereo not drawn) was tested, and the growth was 53.7% (inactive).
In the case of `N#C/C(=C/c1ccc(O)c([N+](=O)[O-])c1)c1nc(-c2ccc([N+](=O)[O-])cc2)cs1`, the growth is reported as 13.6% (inactive).
`C=C1C(=O)O[C@H]2[C@H]1CC/C(COC(=O)CCCCC(=O)OC/C1=C/CC[C@@]3(C)O[C@H]3[C@H]3OC(=O)C(=C)[C@@H]3CC1)=C\CC[C@@]1(C)O[C@@H]21` was tested, and the growth was 65.2% (inactive).
With `CCOC(=O)c1c(C(F)(F)F)n([O-])c2ccc(Cl)cc2[n+]1=O` the growth was 14.8% (inactive).
For `COc1ccc(-c2nc(C#N)c(NCC(c3ccc(Cl)cc3)N3CCCCC3)o2)cc1` (stereo not drawn), the growth was 91.7% (inactive).
`O=CN1N=C(c2ccc(Cl)cc2)CC1c1cccc(Nc2ccnc3cc(C(F)(F)F)ccc23)c1` (stereo not drawn) was tested, and the growth was 50.6% (inactive).
With `O=C(CCCCCCCCC(=O)Nc1cccc(C2=NCCN2)c1)Nc1cccc(C2=NCCN2)c1` the growth was 75.8% (inactive).
`CCOC(=O)C1CCN(S(=O)(=O)/N=C2/NC(=O)NC2=C(Cl)Cl)CC1` was tested, and the growth was 16.7% (inactive).
In the case of `S=c1ssnc1-c1cc2ccccc2o1`, the growth is reported as 84.3% (inactive).
`NS(=O)(=O)c1ccc(C2C3=C(CCCC3=O)OC3=C2C(=O)c2ccccc2C3=O)cc1` (stereo not drawn) was tested, and the growth was -31.3% (active).
For `C=C1C(=O)O[C@H]2[C@H]1CCC(/C=N/c1ncc(Br)cc1N)=C\CC[C@@]1(C)O[C@@H]21`, the growth was 49.2% (inactive).
For `C#Cc1ccccc1NC(=O)c1sc2nc3c(cc2c1N)CCCCC3`, the growth was 88% (inactive).
`NS(=O)(=O)c1ccc(-n2nc(-c3ccccc3)ccc2=O)cc1` was tested, and the growth was 101% (inactive).
For `COc1ccc(-c2nnc(N3CCN(C(=O)CN4CCN(c5ccc(OC)cc5)CC4)CC3)nc2-c2ccc(OC)cc2)cc1`, the growth was 21.4% (inactive).
For `N#Cc1ccc(Oc2ccc3ccc(=O)oc3c2)cc1`, the growth was 101% (inactive).
With `CC1CCCN(CCCCCOc2ccc3oc4ccccc4c(=O)c3c2)C1` (stereo not drawn) the growth was 75% (inactive).
In the case of `CS(=O)(=O)O[C@@H]1C(=O)N(c2cc3c4ccccc4ccc3c3ccccc23)[C@H]1c1ccc(F)cn1`, the growth is reported as 49.5% (inactive).
With `C=C1C(=O)O[C@H]2[C@H]1CC/C(C=Nc1c(N)cc(F)cc1Br)=C\CC[C@@]1(C)O[C@@H]21` the growth was 93.1% (inactive).
`Cc1ccc(SC2c3ccc(C)cc3Oc3nc(N)c(C#N)c(N)c32)cc1` (stereo not drawn) was tested, and the growth was 82.8% (inactive).
In the case of `O=C(Nc1nccs1)c1noc2ccccc12`, the growth is reported as 91.9% (inactive).
In the case of `C=C(C)[C@@H]1CC[C@]2(C(=O)OCCCC[P+](c3ccccc3)(c3ccccc3)c3ccccc3)CC[C@]3(C)[C@H](CC[C@@H]4[C@@]5(C)CC[C@H](OC(=O)C(Cl)Cl)C(C)(C)[C@@H]5CC[C@]43C)[C@@H]12`, the growth is reported as -16.5% (active).
With `Cc1cc2ccccc2c[n+]1CC(=O)c1ccc(-c2ccccc2)cc1` the growth was 48.6% (inactive).
In the case of `O=C1Nc2ccc(Cl)cc2/C1=N/c1nc(-c2ccc(F)cc2)cs1`, the growth is reported as 44% (inactive).
In the case of `COc1cc(/C=N/Nc2nc(-c3ccc(F)cc3)c(C#N)c(N3CCOCC3)n2)ccc1O`, the growth is reported as 108% (inactive).
With `C=C(C)[C@@H]1CC[C@]2(C(=O)N=C=S)CC[C@]3(C)[C@H](CC[C@@H]4[C@@]5(C)CCC(=O)C(C)(C)[C@@H]5CC[C@]43C)[C@@H]12` the growth was 32.9% (inactive).
`CC1(C)[C@@H](O)CC[C@]2(C)[C@H]3CC[C@@H]4[C@H]5[C@H](c6cn(-c7ccccc7)nn6)CC[C@]5(CO)CC[C@@]4(C)[C@]3(C)CC[C@@H]12` was tested, and the growth was 92.1% (inactive).
For `COc1cc(/C=C/C(=O)c2ccc(NC(=O)CSc3nnc(-c4cc(OC)c(OC)c(OC)c4)n3-c3ccccc3)cc2)cc(OC)c1OC`, the growth was -3.58% (active).
`O=c1c2ccccc2n(CC(O)CN2CCCC2)c2c(Br)cccc12` (stereo not drawn) was tested, and the growth was 131% (inactive).
With `COc1cc(-c2cn(-c3ccc(Cl)c(Cl)c3)c(=O)[nH]2)cc(OC)c1OC` the growth was 92.4% (inactive).
With `COC(=O)c1ccc2c(c1)n(Cc1ccc3ccccc3c1)c[n+]2Cc1ccc2ccccc2c1` the growth was 34.6% (inactive).

Source: PubChem BioAssay (NCI)
